Compounds with a hit are over-represented: about 19% of the library has one in this group of screens.
HT1080 IDH1KD tx – HT-1080 IDH1 knockdown cell toxicity (counter line). HT-1080 IDH1 knockdown viability, ATP luminescence, 48 h. Potency, µM (series often up to 46.1 µM), for the others: at the top dose activity, negative = toxicity, actives largely listed as cytotoxic. 360,000 compounds, 2% hits;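 note: potency is the fitted concentration of half-maximal effect; 0% = DMSO wells and -100% = cell-free medium wells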
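After a 2 h attachment period, IDH1KD HT-1080 cells took pin-transferred compound for 48 h at 37 °C; ATP-based luminescence after 10 min room-temperature reagent incubation reported viability.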
ELG1 repair inh – ELG1-dependent DNA repair inhibition | HEK293T ELG1-luciferase reporter, luminescence, 16 h; DNA damage induced by 5-fluorouridine | Potency, µM (top dose mostly 46.1 µM), for inactives: top-dose activity change, negative = inhibition, hits mostly inhibitors | 330,000 compounds, 2.3% hits | AID 504467; note: potency is the fitted concentration of half-maximal effect; nearly all actives have a fitted effect of over 55% in size
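Overnight (16 hr) co-exposure of 2,000 cells/well to 5-fluorouridine and compound at 37 °C preceded detection. Luciferase was quantified via ONE-Glo luminescence; loss of signal denotes inhibition.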
DT40 TDP1 CPT – DT40-hTDP1 cell growth loss with CPT; 420,000 compounds, 12% hits; AID 686979; chicken DT40 Tdp1-/-;hTDP1 cells + 20 nM CPT, ATP luminescence, 48 h; Potency, µM (doses to about 46.2 µM), without a hit: at the top dose activity change, negative = growth inhibition, actives largely listed as inhibitors; note: potency is the fitted concentration of half-maximal effect; nearly all actives have a fitted effect of over 55% in size
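Cell growth measured by CellTiter-Glo luminescence after a minimum 48 h, 37 C compound exposure with 20 nM CPT in Tdp1-knockout DT40 cells stably expressing hTDP1, seeded 400/well; qHTS titration format.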
DT40 TDP1 no CPT – qHTS for Inhibitors of human tyrosyl-DNA phosphodiesterase 1 (TDP1): qHTS in cells in absence of CPT; DT40 Tdp1-/- hTDP1 cells, no CPT, ATP luminescence, 48 h; Potency, µM (series often up to 46.2 µM), inactives show top-dose activity change, negative = growth inhibition, most hits filed as inhibitors; 420,000 compounds, 15% hits; AID 686978, 2013; note: potency is the fitted concentration of half-maximal effect; nearly all actives have a fitted effect of over 55% in size
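Growth of hTDP1-complemented DT40 Tdp1-knockout cells is measured by ATP luminescence after at least 48 hr compound exposure at 37 °C, with DMSO substituting for the 20 nM CPT used in the parallel screen.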
HT1080NT lethal – kills 2HG-producing HT-1080-NT fibrosarcoma cells; Potency, µM (top dose mostly 46.1 µM), for inactives: at the top dose activity, negative = less viability, hits mostly cytotoxic; AID 686970; HT-1080-NT fibrosarcoma viability, CellTiter-Glo ATP luminescence, 48 h; 360,000 compounds, 1.6% hits;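 note: NT is the 2HG producing partner of a matched IDH1 knockdown line; potency is the fitted concentration of half-maximal effect; 0% = DMSO-treated cells and -100% = media-only wells without cells; nearly all actives have a fitted effect of over 55% in size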
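Read-out is CellTiter-Glo luminescence after 10 minutes at room temperature, following 48 hours' compound treatment of HT-1080-NT cells (750 cells/well, RPMI, 5% FBS, 37 degrees C).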
IL-1B inflam inh – inhibitors of inflammasome signaling (IL-1 beta secretion). THP-1 LPS/ATP IL-1B secretion, AlphaLISA, 16 h; active compounds read low. activity change, % at 57.5 µM. 360,000 compounds, 4.7% hits. AID 743279; in the data active = activity change below about -50%; inconclusive = mostly about -30% to -49%
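Secreted IL-1B measured by AlphaLISA bead assay after 16 h compound exposure of THP-1 cells; compounds (final up to 57.5 uM) added 1 h before LPS (250 ng/mL) and ATP (1.25 mM) stimulation; lower signal means less secretion.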
* hit, by the source's call; i = inactive; u = inconclusive; x = no result given; ! = not confirmed by another sample; [ ] = dose if it differs, or a comment. Unless noted, calls come from the whole dose curve; as a rule, active = well fitted curve in the direction sought with a large enough effect; inconclusive = small, poorly fitted or top-dose-only effect, or another doubt; inactive = no such curve, though single readings can be large; an effect the other way counts as inactive or inconclusive. Unless noted, % is set by controls: 0 for no effect and ±100 for the full control effect.

SMILES	HT1080 IDH1KD tx	ELG1 repair inh	DT40 TDP1 CPT	DT40 TDP1 no CPT	HT1080NT lethal	IL-1B inflam inh
COc1ccc(-c2cn3nc(SCC(=O)Nc4cc(C)cc(C)c4)ccc3n2)cc1	x	x	u	21µM*	x	x
Cc1ccc(NC(=O)CSc2ccc3nnc(CCNS(=O)(=O)c4ccccc4)n3n2)cc1Cl	x	x	16µM*	u	x	x
Cn1c(=O)c(-c2cccs2)nc2cnc(N3CCNCC3)nc21	x	x	-21%	-26%	x	x
O=C1C2CCCCN2C(=O)N1CCN1CCN(c2ccc([N+](=O)[O-])cc2)CC1 (stereo not drawn)	-2%	u	-24%	u	-18%	-17
Cc1cc(C)n(-c2nc(C)c(C)c(=O)n2CC(=O)Nc2cccc([N+](=O)[O-])c2)n1	x	x	u	16µM*	x	x
CCOc1ccc(-c2cc(C(=O)N/N=C(\C)c3cccnc3)c3ccccc3n2)cc1	u	-2%	u	u	u	9
COc1ccc(C(C(=O)NCc2ccccc2)N(Cc2ccco2)C(=O)c2snc(C(N)=O)c2N)cc1OC (stereo not drawn)	-6%	15µM*	u	u	-14%	-20
Cc1cccc(Cn2c(=O)n(-c3ccccc3C)c(=O)c3c2c2cc(C)ccc2n3C)c1	x	x	23µM*	21µM*	x	x
NC(=O)c1ccsc1NC(=O)c1ccc2c(c1)CCCC2	u	u	15µM*	u	u	-55*
COc1cccc(Cl)c1NC(=O)N1CCc2c([nH]c3ccccc23)C1C(F)(F)F (stereo not drawn)	u	u	-26%	u	21µM*	-8
CC(CNC(=O)c1ccc2c(c1)nc1n2CCCCC1)c1ccccc1 (stereo not drawn)	x	x	23µM*	u	x	x
COc1ccc(Cc2c3cc(OC)c(OC)cc3cc[n+]2C)cc1OC	-3%	6%	-18%	-12%	3%	2
Cc1ccccc1C(=O)Oc1cccc2c(O)cccc12	u	14%	u	u	u	20
O=C(c1cc(-c2ccc(Cl)cc2)n[nH]1)N1CCN(C(=O)c2ccco2)CC1	-2%	3%	-27%	-12%	0%	-3
Cc1ccc(OCCCC(=O)NNC(=O)c2ccccn2)cc1	u	8%	6.5µM*	5.8µM*	2%	23
Cc1noc(/C=C/c2cccs2)c1S(=O)(=O)N1CCC(C(=O)NCCCN2CCC(C)CC2)CC1	-22%	0%	u	u	12%	-16
O=C(C1CCN(CCCc2ccccc2)CC1)N(CCc1ccccc1)Cc1ccccc1	u	u	u	15µM*	u	u
CCOC(=O)[C@@H]1[C@H]2COc3ccccc3[C@@H]2N2C(=O)N(c3ccc(C(F)(F)F)cc3)C(=O)[C@@]12C	-3%	2%	13µM*	23µM*	-14%	1
CCN(CC)S(=O)(=O)c1ccc(C(=O)Nc2nnc(CSC)o2)cc1	6%	u	9%	24%	10%	-4
COc1ccccc1C1=Nn2c(nnc2C2CCCCC2)SC1	-16%	u	-30%	-28%	-2%	u
COc1ccc(C(=O)CSc2nn3c(=O)c(C(C)(C)C)nnc3s2)cc1	u	u	u	u	-26%	-58*
CCN(CC)C(=O)c1sc2c(c1C)c(=O)n(Cc1ccccc1)c(=O)n2CC(=O)Nc1ccc(OC)cc1	x	x	u	-19%	x	x
N#CC1=C(N)C2=CCCC[C@H]2[C@H](c2cccc(F)c2)C1(C#N)C#N	16µM*	-2%	u	u	u	-94*
CC(C)(C)C1CCc2c(sc(NC(=O)Cn3nnc(-c4ccccc4F)n3)c2C#N)C1 (stereo not drawn)	x	x	0%	-13%	x	x
CCOc1ccc(N(CC(=O)NC2CCCC2)C(=O)CSc2nnc(COc3ccccc3)o2)cc1	-6%[9.24 µM]	-28%	21µM*	21µM*	-17%	-55*
SMILES	HT1080 IDH1KD tx	ELG1 repair inh	DT40 TDP1 CPT	DT40 TDP1 no CPT	HT1080NT lethal	IL-1B inflam inh
COc1ccc(/C=N/NC(=O)c2nnn(-c3nonc3N)c2-c2cccc(OC)c2)cc1	-1%	3%	-4%	12%	13%	-5
c1cn(-c2cc(-c3ccc4c(c3)OCO4)ncn2)cn1	x	x	u	-9%	x	x
O=S(=O)(c1ccc(-n2cnnn2)cc1)N1CCN(c2cccc(Cl)c2)CC1	x	x	-10%	-10%	x	x
O=C(CSc1nnc(-c2ccccc2)c(-c2ccccc2)n1)NC1CCS(=O)(=O)C1 (stereo not drawn)	15%	-16%	3%	-22%	10%	28
C[C@@]12C(=O)Nc3cc(F)ccc3C(=O)N1[C@H]1c3cc(Br)ccc3OC[C@@H]1[C@@H]2c1ccccc1	u	-6%	u	u	u	-28
COc1ccc(NC(=O)Nc2ccc(F)cc2F)c(C)c1	8%	u	u	u	4%	-26
CCOC(=O)[C@H]1[C@H]2COc3ccc(Br)cc3[C@@H]2N2C(=O)CN(Cc3ccco3)C(=O)[C@@]12C	6%	-16%	u	u	0%	-16
O=C(NCCN1C(=O)S/C(=C\c2cccc(Cl)c2Cl)C1=O)C1=COCCO1	u	-4%	1.5µM*	2.6µM*	u	i
O=[N+]([O-])c1cc(Cl)cc(/C=N/NC(=S)Nc2ccc(S(=O)(=O)N3CCOCC3)cc2)c1O	3.7µM*	13µM*	u	u	u	124
COc1ccc(C(=O)NC(=S)NNC(=O)COc2ccccc2)cc1	u	3%	15µM*	u	u	71
O=C(NCCc1ccccc1)[C@@H]1CC=C[C@@H]2CCN(C3CCCCC3)C(=O)[C@@H]21	14%	x	20µM*!	u	9%	-24
CCc1cc2c(CN3CCN(Cc4ccccc4)CC3)cc(=O)oc2cc1O	-25%	u	16µM*	18µM*	-24%	u
CCN(CC)CCNC(=O)c1ccc(Sc2ccc(C)cc2)c(NC(C)=O)c1	-2%	2%	4%	-20%	-2%	0
Cc1ccc(S(=O)(=O)C(NC(=O)c2ccccc2)=C(Cl)Cl)cc1	u	x	23µM*	13µM*	u	-117*
Cc1cccc(NC(=O)c2cc(-c3cccnc3)nc3c(C)cccc23)n1	u	-6%	u	15µM*	u	i
CC(C)(C)c1ccc2c(c1)N(CC(=O)N1CCCC1)C(=O)CO2	5%	-3%	-21%	10%	0%	36
COc1ccc(-c2csc(C(O)c3ccc(F)c(F)c3)n2)cn1 (stereo not drawn)	1%	x	-3%	-24%	-22%	20
COc1ccccc1C1NC(c2ccc3c(c2)OCO3)=CC(c2ccccc2O)N1 (stereo not drawn)	x	x	11µM*	10µM*	x	x
CC(=O)Nc1ccc(S(=O)(=O)Nc2cc(C)cn(Cc3ccccc3)c2=O)cc1	-2%	-29%	u	7.3µM*	-6%	-2
Cc1nnc(SCC(=O)Nc2sc3c(c2C#N)CCCCC3)n1N	-4%	u	9%	-22%	-4%	29
COc1cc(C(=O)Nc2cc(C)c(O)c(-c3nc4ccccc4s3)c2)cc(OC)c1OC	x	x	-8%	-2%	x	x
